Results: PubChem BioAssay AID2289 (National Center for Advancing Translational Sciences (NCATS), 2010)
The campaign covered roughly 340,000 compounds. About 3,300 (0.97%) were called active. Inconclusive results (about 9%) are left out. Calls come from the whole dose curve; as a rule, active = well fitted inhibition curve with a large enough effect; inconclusive = small, poorly fitted or top-dose-only effect, or effect the other way; inactive = flat fitted curve, though single readings scatter. This is one part of the list.

Experiment: qHTS Assay for Modulators of miRNAs and/or Inhibitors of miR-21; note: nearly all actives have a fitted effect of over 55% in size
Conditions: HeLa miR-21-FLuc reporter, luciferase luminescence, 48 h; actives lower the signal
Summary of the method: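 HeLa cells stably expressing CMV-driven firefly luciferase with a downstream miR-21 binding sequence, endogenously expressing miR-21, were treated with titrations (up to about 40uM final) for 48 hours at 37 degree Celsius. Luciferase luminescence was read after lysis.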
Potency is the fitted concentration of half-maximal effect.

Compound | Potency
FC(F)(F)c1cccc(N/N=C/c2ccccc2)c1 | 6.56 µM (active)
N#Cc1c(N2CCOCC2)nsc1-c1ccccc1 | 13.1 µM (active)
Cc1nc2sc(-c3ccccc3)cc2c(=O)n1/N=C/N(C)C | 3.29 µM (active)
C/C(=N\NC(=O)c1nn(C)cc1Br)c1ccc(NC(=O)c2ccncc2)cc1 | 18.5 µM (active)
O=C(CSc1ccccc1)N1CCc2ccccc21 | 3.29 µM (active)
CC(C)(C)C(=O)Nc1ccc(C(=O)OC2CCCCC2)cc1 | 0.927 µM (active)
CCOC(=O)c1cnc(-c2ccccc2)nc1N(C)C | 7.36 µM (active)
COc1ccc(-c2csc(N3CCOCC3)n2)cc1OC | 5.85 µM (active)
O=C1/C(=C\c2cccs2)Sc2ccc3ccccc3c21 | 0.521 µM (active)
Cc1ccnc(SCC(=O)N2CCc3ccccc32)n1 | 7.36 µM (active)
O=C(/C=C/Nc1ccccc1F)c1ccc(Br)cc1 | 0.293 µM (active)
O=C(Cn1cnc2ccccc2c1=O)c1ccc(Cl)cc1 | 7.36 µM (active)
Cc1ccc(OC(=O)COc2ccccc2C)c(-n2nc3ccccc3n2)c1 | 4.14 µM (active)
CCOc1ccc(NC(=O)c2cccs2)c([N+](=O)[O-])c1 | 0.826 µM (active)
CCOC(=O)C1=C(CSc2nc(-c3ccccc3)ccc2C#N)OC(N)=C(C#N)C1c1ccc(OC)cc1 (stereo unspecified) | 11.7 µM (active)
Cc1cccnc1Nc1nc(-c2ccc(O)cc2O)cs1 | 5.21 µM (active)
Fc1cccc(Cl)c1CNc1n[nH]c(-c2ccco2)n1 | 7.36 µM (active)
CCN(CC)c1ccc(/C=C(/C#N)C(=O)NCc2ccccc2)o1 | 10.4 µM (active)
COc1ccc(-c2cc(CS(=O)(=O)c3ccccc3)on2)cc1 | 4.65 µM (active)
CCCn1cnc2cc(NCc3cccs3)ccc21 | 7.36 µM (active)
O=C(N/N=C/c1cccs1)c1c[nH]c2ccccc12 | 7.36 µM (active)
COc1cccc(C(=O)/C=C/Nc2ccc(S(=O)(=O)Nc3onc(C)c3C)cc2)c1 | 13.1 µM (active)
COc1ccc(NC(=O)c2ccc(C)cc2)c(OC)c1 | 5.85 µM (active)
COC(=O)c1c(-c2cccnc2)csc1NC(=O)c1cc(C)on1 | 2.07 µM (active)
O=C(CSc1nnc(-c2ccc(C(F)(F)F)cn2)o1)Nc1cccc(Cl)c1 | 4.14 µM (active)
Cc1cccn2c1nc(=S)n2C(=O)c1ccco1 | 1.04 µM (active)

Compound | Potency
COc1ccc(-c2nc3c(Br)c(N)c(Br)cc3o2)cc1 | 2.07 µM (active)
CC(Cc1cccs1)NC(=O)c1cccc(Cl)c1 (stereo unspecified) | 6.56 µM (active)
Cc1ccccc1C(=O)Nc1nnc(S(=O)(=O)N2CCCCCC2)s1 | 1.65 µM (active)
Cc1ccc(-c2nc3cccnc3s2)cc1NS(C)(=O)=O | 4.14 µM (active)
COc1cc(Cl)ccc1OCc1cc(C(=O)N(C)CC2CCCCO2)no1 (stereo unspecified) | 10.4 µM (active)
O=C(COc1ccc(Cl)cc1)Nc1ccc(-c2nc3cc(Cl)ccc3o2)c(O)c1 | 7.36 µM (active)
CCOC(=O)c1cc2c(nc1N)CC(C)(CC)OC2 (stereo unspecified) | 7.36 µM (active)
Cc1nn(-c2ccccc2)c(Cl)c1/C=N/NC(=O)c1ccccc1F | 4.65 µM (active)
Cc1cc(-c2ccccc2)nc(-c2ccccc2)c1C | 7.36 µM (active)
Cc1cc(Cl)c2oc(C(=O)N3CCN(c4cccc(C)n4)CC3)c(C)c2c1 | 4.65 µM (active)
COc1ccc2nc(SCc3ccccc3)nc(C)c2c1 | 1.17 µM (active)
COc1ccccc1NC(CC(=O)c1ccccc1)C(=O)OCC(=O)c1ccc(C)cc1 (stereo unspecified) | 1.47 µM (active)
Cc1[nH]c2ccccc2c1N=Nc1cccc(C(=O)O)c1 | 1.85 µM (active)
Cc1cccc(OCC(=O)O/N=C(\N)c2ccccn2)c1 | 7.36 µM (active)
CC(=O)Nc1ccc(C(=O)NCCc2ccccc2)cc1 | 7.36 µM (active)
COc1cc2ccccc2cc1C(=O)Nc1ccccc1Cl | 1.85 µM (active)
COc1ccc(C2CC(C)(c3ccc(OC)cc3)Nc3ccccc3N2)cc1 (stereo unspecified) | 7.36 µM (active)
O=C(N/N=C/C(Cl)=C/c1ccccc1)c1ccccc1F | 8.26 µM (active)
Fc1cccc(/C=N/NC(=S)Nc2ccccc2Cl)c1 | 4.65 µM (active)
CCCCC#Cc1ccc2c(c1)COc1c3ccccc3nn1-2 | 2.07 µM (active)
CC(=O)Nc1ccc(N=Nc2ccccc2)cc1 | 1.65 µM (active)
Nc1ccccc1C(=O)N/N=C1\C2CN3CCN(C2)CC1(c1ccccc1)C3 | 7.36 µM (active)
COc1ccc(-c2cc3ccc(O)cc3oc2=O)cc1OC | 18.5 µM (active)
Cc1ccc(/C=C(\C#N)C(=O)Nc2cccc(Cl)c2)o1 | 1.47 µM (active)
Cc1[nH]c2ccccc2c1/C=C/c1nc2ccccc2c(=O)[nH]1 | 1.31 µM (active)
COc1ccc(-c2cc(C(=O)c3c(N)n(C)c(=O)n(C)c3=O)c3ccccc3n2)cc1OC | 4.65 µM (active)

Compound | Potency
COc1ccc(N2C(=O)c3ccccc3NC2c2ccc(OC)c(Cn3nnc4ccccc43)c2)cc1 (stereo unspecified) | 5.21 µM (active)
O=S1(=O)CCN2C(=N1)Sc1c2ccc2c1CCCC2 | 13.1 µM (active)
O=C(NC1CCCCC1)c1cc(-c2ccccc2O)on1 | 7.36 µM (active)
CC(=O)c1sc(N/N=C\c2ccc(C)cc2)nc1C | 3.29 µM (active)
Cc1cc(C)n2nc(-c3cccc(Br)c3)cc2n1 | 3.29 µM (active)
Nc1c(C(=O)N2CCCC2)sc2nc(-c3ccccc3)ccc12 | 3.69 µM (active)
O=C(O)c1cc(N/N=C/c2ccc(-c3ccccc3)cc2)ccc1Cl | 0.233 µM (active)
CC(=O)Nc1ccc(/C=N/Nc2nc3ccccc3s2)cc1 | 0.185 µM (active)
NS(=O)(=O)c1cccc(NC(=O)CCSc2ccccc2Cl)c1 | 10.4 µM (active)
O=[N+]([O-])c1cccc2ccc(/C=C/c3ccc(F)cc3)nc12 | 7.36 µM (active)
COc1ccc(N/C=C\C(=O)c2ccc(C)cc2)cc1OC | 14.7 µM (active)
CCOC(=O)c1c(C)c(C(=O)NCCc2ccccc2)c(C)n1C | 11.7 µM (active)
O=C(NNC(=S)Nc1ccccc1)c1ccc(O)cc1 | 7.36 µM (active)
COc1ccc(-n2cc(CN(C)CCO)c(-c3cccc(F)c3)n2)cc1 | 0.414 µM (active)
Cc1nc(NC(=O)C2CCCC2)sc1Cc1ccc2c(c1)OCO2 | 9.27 µM (active)
NC(=O)Nc1ccccc1C(=O)NCCc1ccccc1 | 5.85 µM (active)
Cc1cccc(-c2cc3nc(C)cc(C)n3n2)c1 | 1.85 µM (active)
CN(/N=C/c1ccc2c(c1)OCO2)c1ccccc1 | 6.56 µM (active)
Cc1ccc2oc(-c3ccco3)cc(=O)c2c1 | 5.85 µM (active)
CC(=O)N1CCC(=NNC(=O)c2cccs2)CC1 | 3.69 µM (active)
Cc1nn(-c2cccc([N+](=O)[O-])c2)c(N)c1-c1ccccc1 | 4.14 µM (active)
O=C(/C=C/c1ccccc1)NCCC1=CCCCC1 | 5.85 µM (active)
Cn1c(C(=O)NC2CCCCC2)cc2sccc21 | 6.56 µM (active)
c1ccc2c(c1)CCN(C1=Nc3cccc4cccc1c34)C2 | 18.5 µM (active)
Cc1c(-c2nsc(NC(=O)c3cccs3)n2)nnn1-c1ccc(F)cc1 | 0.521 µM (active)
COC(=O)c1sc(-c2ccc(C(C)(C)C)cc2)cc1NC(=O)CCC(=O)O | 5.21 µM (active)

Compound | Potency
O=C(Nc1cccc2ccccc12)c1ccccc1 | 6.56 µM (active)
Clc1ccc(-c2cn3nc4c(nc3n2)CCCC4)cc1 | 0.117 µM (active)
CCN(CC)CCN(C(=O)c1ccc2ncsc2c1)c1nc2cc3c(cc2s1)OCO3 | 1.04 µM (active)
c1ccc(-c2nnc(-c3ccccc3)nn2)cc1 | 2.07 µM (active)
O=C1C(C=NCCN2CCOCC2)=C(O)c2ccccc21 | 8.26 µM (active)
Clc1ccccc1-c1nnc(COc2ccccc2)o1 | 5.85 µM (active)
Cc1ccc(-n2nnc(-c3nsc(NC(=O)c4ccccc4)n3)c2C)cc1 | 5.21 µM (active)
O=C(O)c1ccc(-c2nc(-c3ccc(Cl)cc3)cs2)cc1 | 0.414 µM (active)
COc1cccc(/C=N/NC(=O)NC2CCCCC2)c1O | 4.14 µM (active)
COC(=O)c1sc(-c2cccs2)cc1N | 8.26 µM (active)
Cn1c(NC(=O)CCC2CCCCC2)cc(=O)n(C)c1=O | 1.17 µM (active)
COc1ccc(C(=O)Nc2nnc(S(=O)(=O)N3CCC(C)CC3)s2)cc1OC | 0.464 µM (active)
O=C(NCC1CCCO1)c1sc2ccccc2c1Cl (stereo unspecified) | 3.29 µM (active)
CC(=O)c1cnc(Nc2cccc(C)c2)s1 | 2.93 µM (active)
CSc1ccccc1OCc1cc(C(=O)N(C)Cc2ccncn2)no1 | 8.26 µM (active)
NC(=O)c1ccccc1N/C=C/C(=O)c1cccs1 | 0.521 µM (active)
c1ccc(CSc2nnc(-c3ccco3)o2)cc1 | 13.1 µM (active)
O=C1CCCC(O)=C1N=Nc1ccc2c(c1)OCO2 | 14.7 µM (active)
CCOCCCNC(=O)c1cccc(OC2CCN(S(C)(=O)=O)CC2)c1 | 5.85 µM (active)
Cc1ccccc1-c1nnc(SCC(=O)N(C)c2ccccc2)o1 | 16.5 µM (active)
CC(C)(C)C(=O)Nc1nnc(CCc2ccccc2)s1 | 2.93 µM (active)
O=C(N/N=C/C=C/c1ccccc1)c1ccccn1 | 5.85 µM (active)
NC(=O)c1sc2nc(-c3cccs3)ccc2c1N | 13.1 µM (active)
